Source: PubChem BioAssay AID1159580 (chemical genetic matrix, 2015)
Several values for one entry are separate records, joined by “and”; a condition that tells them apart may be missing. Equal values may be shown once. Hit rate of the full screen: of about 5,500 compounds, about 2,000 (36%) were called active. Roughly 18% stayed inconclusive and do not appear here. Cut-off read from the data, not from the text of the source: active = normalized growth mostly below about 0.91 (no sharp cut-off); inconclusive = no clear call, values can overlap the other calls; inactive = mostly above about 0.92. The list shows a part of the results.

Experiment: chemical genetic growth profiling, strain panel (AID 1159580);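 note: tested at 20 µM; growth read once vehicle control cultures reached saturation at 30 °C; 1 = growth at the plate median or of vehicle wells; lower values mean less growth of the strain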
Settings: growth OD

Measured: normalized growth

O=C(C1CCCCC1)N1CC(=O)N2CCc3ccccc3C2C1 (centres undefined)
inactive: S. cerevisiae deletion strains, locus YJR075W, strain HOC1, active compounds read low 1 | S. cerevisiae deletion strains, locus YKL009W, strain mrt4, active compounds read low 1.02 | S. cerevisiae deletion strains, locus YKL068W, active compounds read low 1 | S. cerevisiae deletion strains, locus YKL085W, strain MDH1 (second series), active compounds read low 1.01 | S. cerevisiae deletion strains, locus YKL085W, strain MDH1, active compounds read low 1.01 | S. cerevisiae deletion strains, locus YKL160W, strain elf1, active compounds read low 1.01 | S. cerevisiae deletion strains, locus YKL190W, strain CNB1, active compounds read low 1 | S. cerevisiae deletion strains, locus YKR001C, strain vps1, active compounds read low 1.01 | S. cerevisiae deletion strains, locus YKR026C, strain gcn3, active compounds read low 1.01 | S. cerevisiae deletion strains, locus YKR091W, strain srl3, active compounds read low 1.01 | S. cerevisiae deletion strains, locus YLL001W, strain dnm1, active compounds read low 1.06 | S. cerevisiae deletion strains, locus YLL026W, active compounds read low 1.01 | S. cerevisiae deletion strains, locus YLL041C, strain sdh2, active compounds read low 0.995 | S. cerevisiae deletion strains, locus YLR027C, strain aat2, active compounds read low 0.984 | S. cerevisiae deletion strains, locus YLR039C, strain RIC1, active compounds read low 1.01 | S. cerevisiae deletion strains, locus YLR058C, strain SHM2, active compounds read low 1 | S. cerevisiae deletion strains, locus YLR102C, strain apc9, active compounds read low 1.01 | S. cerevisiae deletion strains, locus YLR113W, strain HOG1, active compounds read low 1.01 | S. cerevisiae deletion strains, locus YLR221C, strain rsa3, active compounds read low 1.03 | S. cerevisiae deletion strains, locus YLR258W, strain gsy2, active compounds read low 1.03 | S. cerevisiae deletion strains, locus YLR262C, strain YPT6 (second series), active compounds read low 1.04 | S. cerevisiae deletion strains, locus YLR262C, strain YPT6, active compounds read low 1.02 | S. cerevisiae deletion strains, locus YLR268W, strain sec22, active compounds read low 1.03 | S. cerevisiae deletion strains, locus YLR320W, strain mms22, active compounds read low 1.02 | S. cerevisiae deletion strains, locus YLR330W, strain CHS5, active compounds read low 1.01 | S. cerevisiae deletion strains, locus YLR342W, strain FKS1 (second series), active compounds read low 1.01 | S. cerevisiae deletion strains, locus YLR342W, strain FKS1, active compounds read low 1.01 | S. cerevisiae deletion strains, locus YLR357W, strain rsc2, active compounds read low 0.998 | S. cerevisiae deletion strains, locus YLR370C, strain arc18, active compounds read low 1.02 | S. cerevisiae deletion strains, locus YLR371W, strain rom2, active compounds read low 1.01 | S. cerevisiae deletion strains, locus YLR384C, strain iki3, active compounds read low 1.01 | S. cerevisiae deletion strains, locus YLR418C, strain cdc73, active compounds read low 1.01 | S. cerevisiae deletion strains, locus YML016C, strain PPZ1, active compounds read low 0.999 | S. cerevisiae deletion strains, locus YML032C, strain rad52, active compounds read low 1.01 | S. cerevisiae deletion strains, locus YML120C, strain ndi1, active compounds read low 1.04 | S. cerevisiae deletion strains, locus YML124C, strain tub3, active compounds read low 1 | S. cerevisiae deletion strains, locus YMR058W, strain fet3, active compounds read low 1 | S. cerevisiae deletion strains, locus YMR078C, strain ctf18, active compounds read low 0.997 | S. cerevisiae deletion strains, locus YMR125W, strain sto1, active compounds read low 1.02 | S. cerevisiae deletion strains, locus YMR129W, active compounds read low 1.01 | S. cerevisiae deletion strains, locus YMR205C, strain PFK2, active compounds read low 1.02 | S. cerevisiae deletion strains, locus YMR223W, strain ubp8, active compounds read low 0.987 | S. cerevisiae deletion strains, locus YMR231W, strain pep5, active compounds read low 1 | S. cerevisiae deletion strains, locus YMR263W, strain SAP30, active compounds read low 1 | S. cerevisiae deletion strains, locus YMR307W, strain GAS1, active compounds read low 1 and 0.995 | S. cerevisiae deletion strains, locus YNL067W, strain RPL9B, active compounds read low 1 | S. cerevisiae deletion strains, locus YNL071W, strain lat1, active compounds read low 0.996 | S. cerevisiae deletion strains, locus YNL153C, strain GIM3, active compounds read low 1.03 | S. cerevisiae deletion strains, locus YNL175C, strain NOP13, active compounds read low 1.01 | S. cerevisiae deletion strains, locus YNL183C, strain NPR1, active compounds read low 0.96 | S. cerevisiae deletion strains, locus YNL197C, strain WHI3, active compounds read low 1.01 | S. cerevisiae deletion strains, locus YNL209W, strain ssb2, active compounds read low 1 | S. cerevisiae deletion strains, locus YNL224C, strain SQS1, active compounds read low 1.02 | S. cerevisiae deletion strains, locus YNL233W, strain BNI4, active compounds read low 0.995 | S. cerevisiae deletion strains, locus YNL248C, strain rpa49, active compounds read low 0.893 | S. cerevisiae deletion strains, locus YNL250W, strain rad50, active compounds read low 1.01 | S. cerevisiae deletion strains, locus YNL271C, strain bni1, active compounds read low 1 | S. cerevisiae deletion strains, locus YNL298W, strain CLA4, active compounds read low 1.01 | S. cerevisiae deletion strains, locus YNL307C, strain MCK1, active compounds read low 1.02 | S. cerevisiae deletion strains, locus YNL322C, strain KRE1 (second series), active compounds read low 1.02 | S. cerevisiae deletion strains, locus YNL322C, strain KRE1, active compounds read low 1 and 1.01 | S. cerevisiae deletion strains, locus YNR049C, strain mso1, active compounds read low 1 | S. cerevisiae deletion strains, locus YNR052C, strain pop2, active compounds read low 1.01 | S. cerevisiae deletion strains, locus YOL006C, strain TOP1, active compounds read low 0.912 | S. cerevisiae deletion strains, locus YOL012C, strain htz1 0.872 | S. cerevisiae deletion strains, locus YOL147C, strain pex11, active compounds read low 1.01 | S. cerevisiae deletion strains, locus YOR001W, strain rrp6, active compounds read low 0.971 | S. cerevisiae deletion strains, locus YOR061W, strain CKA2, active compounds read low 1 | S. cerevisiae deletion strains, locus YOR069W, strain VPS5, active compounds read low 1 | S. cerevisiae deletion strains, locus YOR070C, strain gyp1, active compounds read low 1 | S. cerevisiae deletion strains, locus YOR080W, strain dia2, active compounds read low 1.01 | S. cerevisiae deletion strains, locus YOR083W, strain WHI5 (second series), active compounds read low 1.01 | S. cerevisiae deletion strains, locus YOR083W, strain WHI5, active compounds read low 1.03 | S. cerevisiae deletion strains, locus YOR106W, strain vam3, active compounds read low 1.01 | S. cerevisiae deletion strains, locus YOR136W, strain idh2, active compounds read low 1.01 | S. cerevisiae deletion strains, locus YOR144C, strain elg1, active compounds read low 1.01 | S. cerevisiae deletion strains, locus YOR184W, strain ser1, active compounds read low 1 | S. cerevisiae deletion strains, locus YOR231W, strain MKK1, active compounds read low 1 | S. cerevisiae deletion strains, locus YOR265W, strain rbl2, active compounds read low 1 | S. cerevisiae deletion strains, locus YOR270C, strain vph1, active compounds read low 0.955 | S. cerevisiae deletion strains, locus YOR290C, strain snf2, active compounds read low 1.02 | S. cerevisiae deletion strains, locus YOR316C, strain cot1, active compounds read low 1 | S. cerevisiae deletion strains, locus YPL051W, strain arl3, active compounds read low 0.988 | S. cerevisiae deletion strains, locus YPL078C, strain atp4, active compounds read low 0.974 | S. cerevisiae deletion strains, locus YPL106C, strain sse1, active compounds read low 1.04 | S. cerevisiae deletion strains, locus YPL240C, strain hsp82, active compounds read low 0.998 | S. cerevisiae deletion strains, locus YPL241C, strain CIN2, active compounds read low 1 | S. cerevisiae deletion strains, locus YPL256C, strain CLN2, active compounds read low 0.965 | S. cerevisiae deletion strains, locus YPR119W, strain clb2, active compounds read low 1 | S. cerevisiae deletion strains, locus YPR141C, strain kar3, active compounds read low 1.01 | S. cerevisiae deletion strains, locus YPR163C, strain tif3, active compounds read low 1.02 | S. cerevisiae deletion strains, locus YPR167C, strain met16, active compounds read low 1.02 | S. cerevisiae deletion strains, strain wtn01, active compounds read low 1.02 | S. cerevisiae strains, strain wild type, active compounds read low 0.999
